# SENP8 block-1: human SENP8 protease inhibitors, primary screen, biochemical, fluorescence, Nedd8 protein substrate, uHTS; AID 602440, 2012; 0.64% of 360,000 active; Sentrin-specific protease 8 (Homo sapiens), Q96LD8; recombinant SENP8; inhibition, % at 20 µM; in the data active = inhibition mostly above about 40%, no sharp cut-off; inactive = mostly below about 27%
# SENP7 block: SENP7 protease inhibitors, primary screen, biochemical, luminescence, uHTS. Sentrin-specific protease 7 (Homo sapiens), Q9BQF6. recombinant SENP7, Z-RLRGG-aminoluciferin luminescence, 40 min. inhibition, % at 5 µM. 1.5% of 330,000 active;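 active = inhibition above about 50% at the single test dose, limit read from the data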
# SENP6 block: SENP6 protease inhibitors, primary screen, biochemical, luminescence, uHTS. Recombinant SENP6 catalytic domain, aminoluciferin luminescence. inhibition, % at 10 µM. 1.8% of 330,000 active. AID 2599, 2010;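 active = inhibition above about 50% at the single tested dose, limit read from the data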
# Target sequence (Q9GZR1 628-1112 limits assumed): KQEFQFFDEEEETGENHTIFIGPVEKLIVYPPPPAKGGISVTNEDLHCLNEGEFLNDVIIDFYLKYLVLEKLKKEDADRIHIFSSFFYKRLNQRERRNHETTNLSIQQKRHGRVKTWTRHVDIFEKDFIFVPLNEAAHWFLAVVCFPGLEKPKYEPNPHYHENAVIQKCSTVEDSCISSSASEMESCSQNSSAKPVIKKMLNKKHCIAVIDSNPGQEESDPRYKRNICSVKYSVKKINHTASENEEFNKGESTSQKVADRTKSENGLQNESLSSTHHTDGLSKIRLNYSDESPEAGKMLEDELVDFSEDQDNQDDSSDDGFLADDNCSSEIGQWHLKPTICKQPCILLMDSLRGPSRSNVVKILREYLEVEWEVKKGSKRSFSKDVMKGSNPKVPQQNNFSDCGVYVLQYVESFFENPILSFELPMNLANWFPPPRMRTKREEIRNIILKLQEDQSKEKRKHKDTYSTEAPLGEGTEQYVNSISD
# TRAIL sens C8: viability loss with TRAIL in NB7+C8 cells, primary screen, TRAIL sensitizer project, cell-based, ATPlite luminescence. inhibition (viability loss, TRAIL sensitization), % at 10 µM. 1% of 360,000 active;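 active = compounds causing at least 50% loss of cell viability in the single-dose screen, relative to plate controls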
# SENP8 block-2: SENP8 protease inhibitors, primary screen, biochemical, luminescence; Sentrin-specific protease 8 (Homo sapiens), Q96LD8; purified SENP8, Z-RLRGG-aminoluciferin cleavage; inhibition, % at 10 µM; 1.2% of 330,000 active; AID 2540, 2010; in the data active = inhibition above about 50%
# PPC-1+TRAIL kill: compounds killing PPC-1 cancer cells with TRAIL present, primary screen, TRAIL potentiator project, ATPLite luminescence, uHTS. cell killing (% activity), % at 4 µM or 5 µM. PPC-1 cells + TRAIL, ATPLite viability luminescence. 0.41% of 220,000 active;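 active = cell killing above 50% in the first pass at 4 µM, then a duplicate retest at 5 µM averaging 50% or more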
# SENP8 confirm: SENP8 protease inhibitors, retest, confirmation, biochemical, luminescence, single concentration; shares compounds with SENP7 block; Recombinant SENP8, Z-RLRGG-aminoluciferin luminescence, 60 min; inhibition, % at 12.5 µM; 40% of 6,200 active; AID 488912, 2010;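 active = mean inhibition across replicates above about 50%, limit read from the data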
# SENP6 conf: SENP6 protease inhibitors, confirmation, biochemical, luminescence, single concentration | shares compounds with SENP7 block | recombinant SENP6, Z-RLRGG-aminoluciferin luminescence | inhibition, % at 12.5 µM | 58% of 6,200 active | AID 488915, 2010
# SENP7 conf: SENP7 protease inhibitors, retest, confirmation, biochemical, luminescence, single concentration; 69% of 6,200 active; inhibition, % at 12.5 µM; recombinant SENP7, Z-RLRGG-aminoluciferin luminescence, 40 min; AID 488917, 2010; shares compounds with SENP7 block
# Casp3 select: caspase-3 protease inhibitors, confirmation, selectivity assay for SENP inhibitor project, biochemical, single concentration; shares compounds with SENP7 block; purified caspase-3, Z-DEVD-aminoluciferin luminescence, 60 min; inhibition, % at 12.5 µM; 60% of 6,200 active; AID 488918, 2010;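 active = mean inhibition above about 50%, limit read from the data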
# Target sequence (P42574 28-227 limits assumed): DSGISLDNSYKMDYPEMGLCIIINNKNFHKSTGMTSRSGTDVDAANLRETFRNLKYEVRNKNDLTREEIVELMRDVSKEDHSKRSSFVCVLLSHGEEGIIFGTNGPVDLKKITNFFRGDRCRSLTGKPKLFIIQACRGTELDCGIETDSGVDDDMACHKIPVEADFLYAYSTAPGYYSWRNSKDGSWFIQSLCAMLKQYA
# Luc interf: luminescence interference (SENP counter-screen). shares compounds with SENP7 block. Pre-incubated SENP8/Z-RLRGG-aminoluciferin, luciferase luminescence interference. inhibition, % at 12.5 µM. 39% of 6,200 active;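 active = mean inhibition above about 50% when retested at one dose, limit read from the data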
# A number is an active result; n = inactive; x = not tested or not shown; ! = not confirmed by another sample. Most compounds without a hit are left out; they make up all but 3% or so of the library.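 The calls were made as follows, unless noted: active = mean inhibition above about 50% in the one-dose retest (limit read from the data); inactive = the rest.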
SMILES,SENP8 block-1,SENP7 block,SENP6 block,TRAIL sens C8,SENP8 block-2,PPC-1+TRAIL kill,SENP8 confirm,SENP6 conf,SENP7 conf,Casp3 select,Luc interf
CCc1ccc2nc3sc(C(=O)O)cc3cc2c1,n,n,50,n,n,n,58,53,82,76,67
Cc1ccc(C)c(NC(=O)c2cc(-c3cc(C)ccc3O)n[nH]2)c1,n,66,n,n,n,x,n,n,82,n,n
O=C(O)c1cccnc1Nc1ccc(Cl)cc1,n,n,66,n,56,n,72,70,85,72,74
CNC(C)C#Cc1ccc2oc3cccc(OC)c3c(=O)c2c1 (stereo not drawn),n,n,n,n,n,x,x,x,x,x,x
Cc1ccc2[nH]c(-c3cccc(N)c3)cc2c1,n,70,n,n,56,n,57,77,94,n,53
Cn1cc(Cl)c(C(=O)Nc2nc3ccccc3s2)n1,n,n,96,n,96,n,n,98,103,96,n
O=C(O/N=C/c1ccc(Br)cc1)c1ccc(F)cc1,n,75.7,n,n,n,x,n,n,n,n,n
COc1cc(OC)cc(C(=O)Nc2ccc3nc4n(c(=O)c3c2)CCCC4)c1,n,86,87,n,77,x,58,82,96,92,80
C=CCNC(=O)CSc1nnc(-c2cccs2)o1,n,n,n,n,n,n,x,x,x,x,x
FC(F)(F)c1nc2cc3nc4ccccc4[nH]c3cc2n1,n,n,54,n,n,n,67,65,86,80,70
CCc1nc2ccc(C(=O)NCC3CCCCC3)cn2c1N(C)Cc1ccc(OC)cc1,n,x,x,n,x,x,x,x,x,x,x
CN(C(=O)COC(=O)c1ccccc1C(=O)c1ccccc1)c1ccccc1,n,n,n,n,n,x,x,x,x,x,x
CC(=O)c1ccc(N=Nc2ccc(N(C)C)cc2)cc1,n,93,54,78,75,n,n,n,n,53,n
O=C(CSc1nnc(NC(=O)c2ccccc2F)s1)Nc1ccccc1F,n,61,80,58,69,n,n,79,91,87,n
Cc1ccc(C(=O)N/N=C/c2cccc(OC(=O)/C=C/c3ccco3)c2)cn1,n,n,n,n,n,n,x,x,x,x,x
O=C(Nc1scc(-c2ccccc2)c1C(=O)O)c1ccc(F)cc1,n,71,91,n,92,x,93,94,102,96,92
CCOC(=O)c1nc(C)nc(Sc2n[nH]c(-c3cc(C(F)(F)F)cc(C(F)(F)F)c3)n2)c1C,n,n,n,n,n,n,x,x,x,x,x
Cc1nn(-c2cccc(C(F)(F)F)c2)c(Cl)c1/C=N/Nc1cccc(C(=O)O)c1,n,x,x,n,x,n,x,x,x,x,x
Cc1ccccc1NS(=O)(=O)c1cccc(C(=O)Nc2cccc(C(=O)O)c2)c1,n,n,65,n,n,x,52,n,72,n,n
O=C(Nc1ccc(S(=O)(=O)N2CCOCC2)cc1)c1ccccc1F,n,n,n,n,n,x,x,x,x,x,x
NC(=O)CC(NC(=O)c1cccc(Br)c1)c1ccc(NC2CCCCCCC2)c([N+](=O)[O-])c1 (stereo not drawn),n,n,n,n,n,x,x,x,x,x,x
CSc1cccc(NC(=O)c2cnn3ccccc23)c1,n,71.1,76.1,n,n,n,72.5,70.1,90.7,64.8,71.7
O=C(Nc1cc(Cl)ccc1-n1cncn1)c1ccc(Br)o1,n,n,n,n,n,x,x,x,x,x,x
CCOC(=O)c1sc(=NC(=O)c2cccc(OC)c2)n(C)c1C,n,n,n,n,n,n,x,x,x,x,x
Cc1ccc(SCCC(=O)Nc2ccccc2Br)cc1,n,n,58.4,n,n,n,n,n,77.6,n,51.3
SMILES,SENP8 block-1,SENP7 block,SENP6 block,TRAIL sens C8,SENP8 block-2,PPC-1+TRAIL kill,SENP8 confirm,SENP6 conf,SENP7 conf,Casp3 select,Luc interf
CC(C)C[C@H](NC(=O)c1nc[nH]c1C(=O)NCC(=O)OC(C)(C)C)C(=O)OC(C)(C)C,n,n,n,n,n,n,x,x,x,x,x
Cc1ccc2nc(NC(=O)c3ccc(Br)o3)sc2c1,n,87.1,72.8,n,59.7,x,n,n,n,n,n
O=C(CS(=O)c1ccc(Br)cc1)N1CCOCC1 (stereo not drawn),n,n,n,n,n,x,x,x,x,x,x
Cc1c(C=O)c(Cl)n(C)c(=O)c1C#N,n,74,n,n,n,n,n,n,n,n,n
O=C(Nc1ccnn1C1CCN(Cc2ccc(CO)o2)CC1)c1cccc(F)c1,n,x,x,n,x,x,x,x,x,x,x
CC(C)[C@H](NC(N)=O)C(=O)Nc1cccc(S(=O)(=O)N2CCOCC2)c1,n,n,n,n,n,n,x,x,x,x,x
CCN1CCN(c2ccc(NC(=O)c3cccc(N4CCCC4=O)c3)cc2)CC1,n,n,n,n,n,x,x,x,x,x,x
CSc1nsc(/C=C/Nc2ccc(F)cc2)c1C#N,n,n,n,n,n,n,x,x,x,x,x
CC1(c2ccc3c(c2)OCCO3)NC(=O)N(CC(=O)Nc2ccccc2)C1=O (stereo not drawn),n,n,n,n,n,x,x,x,x,x,x
COc1ccc2cc(C#N)c(SCC(=O)Nc3nonc3C)nc2c1,n,n,n,n,n,x,x,x,x,x,x
CCc1cc(=O)oc2c3c(cc(OCC(=O)NCc4ccncc4)c12)OC(C)(C)CC3,n,n,52,n,n,x,n,n,n,n,n
c1ccc(OCCSc2nnc3sc4ccccc4n23)cc1,n,n,80,n,68,n,n,68,88,78,75
CC(=O)c1cccc(NC(=O)N2CCC(NC(=O)C3CCCCC3)CC2)c1,n,n,n,n,n,x,x,x,x,x,x
COC(=O)c1sccc1N/N=C/c1ccc(OC)c(OC)c1OC,n,n,n,n,n,n,x,x,x,x,x
Cc1ccc2nc(-c3ccc(NC(=O)CSCC(=O)O)cc3)sc2c1,n,n,82,n,65,n,n,66,88,55,68
Clc1ccc(-c2nc(-c3ccncc3)no2)c(Cl)c1,n,77,63,n,58,x,n,n,n,n,n

# Bioassay records: PubChem BioAssay, Sanford-Burnham Center for Chemical Genomics
